The list is not random: actives were taken first. Their share in the collection is about 6.3%.
HepG2 viability = qHTS for Inhibitors of TGF-b: Cytotox Counterscreen; hit rate 0.76% among 410,000; AID 588856, 2011; Potency, µM (series often up to 46.1 µM), actives largely listed as cytotoxic; HepG2 CAGA-GFP viability, ATP luminescence, 18 h
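CellTiter-Glo luminescence gave cytotoxicity after 18 hours at 37 degrees C. The cells were HepG2 CAGA-GFP in 1% FBS DMEM, stimulated with 500 pg/mL TGF-beta after compound addition. %Activity was normalised to no-cell wells (complete cell-killing) and DMSO (no toxicity), and curves were fitted and classified.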
TGFb SMAD3 inh = qHTS for Inhibitors of TGF-b | HepG2 CAGA-GFP TGF-b/SMAD3 reporter, GFP fluorescence, 18 h; TGF-beta stimulated, 500 pg/mL final | Potency, µM (series often up to 46.1 µM), usual class: inhibitors | hit rate 1.2% among 410,000; note: nearly all actives have a fitted effect of over 65% in size
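Per well, imaged GFP fluorescence of HEPG2 CAGA-GFP cells gives the signal; cells get compound, then TGF-beta (500 pg/mL final), 18 h at 37 degrees C; %Activity versus -TGF-beta and +DMSO controls.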
S2 tox = Viability Counterscreen for Primary qHTS for Inhibitors of ATXN expression. S2 cells (HEK-293 line with an ATXN2-luciferase reporter) viability, CellTiter-Fluor protease fluorescence, 24 h. Potency, µM (doses to about 56.7 µM), actives largely listed as cytotoxic. hit rate 0.49% among 400,000; note: nearly all actives have a fitted effect of over 40% in size
ATXN2 expr inh = Primary qHTS for Inhibitors of ATXN expression | HEK-293 ATXN2-luciferase reporter, luminescence, 24 h | Potency, µM (top dose mostly 57 µM), actives largely listed as inhibitors | hit rate 0.72% among 360,000 | AID 1745845, 2022; note: nearly all actives have a fitted effect of over 55% in size
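qHTS (up to 57 uM final) was run with 24 h compound exposure of reporter cells at 37 °C. Each well was multiplexed: SteadyGlo luminescence measured ATXN2-luciferase expression after a fluorogenic Gly-Phe-AFC viability readout (25 uM final).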
RORgamma inh = qHTS for inhibitors of ROR gamma transcriptional activity | Nuclear receptor ROR-gamma (Mus musculus), P51450 | Drosophila S2 Gal4-RORgamma UAS-luciferase reporter, 20 h | Potency, µM (series often up to 53.6 µM), usual class: inhibitors | hit rate 5.4% among 310,000 | AID 2551, 2010; note: nearly all actives have a fitted effect of over 60% in size
Target sequence (P51450 whole entry, looked up, the tested form may be a part): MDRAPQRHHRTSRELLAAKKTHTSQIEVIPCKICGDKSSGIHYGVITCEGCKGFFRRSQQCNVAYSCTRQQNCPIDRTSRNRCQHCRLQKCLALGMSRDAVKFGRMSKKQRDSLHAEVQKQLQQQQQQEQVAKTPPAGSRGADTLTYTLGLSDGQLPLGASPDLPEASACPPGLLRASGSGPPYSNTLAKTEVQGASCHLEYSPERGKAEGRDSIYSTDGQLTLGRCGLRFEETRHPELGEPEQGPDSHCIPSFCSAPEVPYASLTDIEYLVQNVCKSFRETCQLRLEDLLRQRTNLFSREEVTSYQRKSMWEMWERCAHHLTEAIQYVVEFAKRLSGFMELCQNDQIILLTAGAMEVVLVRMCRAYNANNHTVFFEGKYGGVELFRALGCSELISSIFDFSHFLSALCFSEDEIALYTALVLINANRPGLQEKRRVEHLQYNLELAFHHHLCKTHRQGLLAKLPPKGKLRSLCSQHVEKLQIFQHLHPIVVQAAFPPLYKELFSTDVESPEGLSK
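A Gal4/UAS one-hybrid system in insect cells: metallothionein-promoter Gal4–ROR gamma fusion plus Photinus luciferase reporter. Copper sulfate 700 uM final, 20 hr ambient incubation, luminescent detection after 10 min with reagent.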
VP16 counter = VP16 counterscreen qHTS for inhibitors of ROR gamma transcriptional activity; Potency, µM (series often up to 53.6 µM), usual class: inhibitors; hit rate 3.5% among 310,000; AID 2546, 2010; Drosophila S2 Gal4-VP16 UAS-luciferase, luminescence, 20 h;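 note: Gal4-VP16 expression switched on by copper sulfate through the metallothionein promoter; nearly all actives have a fitted effect of over 50% in size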
Of the large screens only hits and unclear results are named; the others gave an inactive call. Calls come from the whole dose curve; as a rule, active = well fitted curve in the direction sought with a large enough effect; inconclusive = small, poorly fitted or top-dose-only effect, or another doubt; inactive = no such curve, though single readings can be large; an effect the other way counts as inactive or inconclusive.

N#CCCN(C(=O)COC(=O)c1nc(Cl)ccc1Cl)c1ccccc1	none (no result: RORgamma inh, VP16 counter)
CCOc1ccccc1-n1cc2c(c1-c1ccc(OC)cc1)c(=O)n(C)c(=O)n2C	TGFb SMAD3 inh inconclusive (no result: S2 tox, ATXN2 expr inh, RORgamma inh, VP16 counter)
Cc1cc2c(N)cccc2nn1	RORgamma inh 13µM
COCCCN1C(=O)C(CC(=O)NCCCN(C)C)CC(C(=O)N2CCCCCC2)=C1C (stereo not drawn)	none (no result: HepG2 viability, TGFb SMAD3 inh, RORgamma inh, VP16 counter)
c1ccc(-c2c3ccccc3nc3[nH]c4ccccc4c23)cc1	RORgamma inh 11µM, VP16 counter inconclusive
N#Cc1nc(NCCCO)nc(Nc2ccccc2)n1	none (no result: HepG2 viability, TGFb SMAD3 inh, S2 tox, ATXN2 expr inh, RORgamma inh)
COC(=O)c1ccc(C(=O)NCC2Cc3cc(F)cc(-c4cncnc4)c3O2)cc1 (stereo not drawn)	none (no result: HepG2 viability, TGFb SMAD3 inh, ATXN2 expr inh, RORgamma inh, VP16 counter)
Cc1[nH]nc2c1C(C1CC=CCC1)C(C#N)=C(N)O2 (stereo not drawn)	TGFb SMAD3 inh inconclusive, RORgamma inh 6.3µM, VP16 counter 11µM
Cc1cc(Cl)ccc1C(O)c1ncc(-c2ccc3ccccc3c2)[nH]1 (stereo not drawn)	TGFb SMAD3 inh inconclusive, S2 tox inconclusive (no result: RORgamma inh, VP16 counter)
C[C@@H]1CN([C@@H](C)CO)C(=O)CCCn2nncc2CO[C@@H]1CN(C)C(=O)C1CCCCC1	none (no result: RORgamma inh, VP16 counter)
CCCCCOc1ccc(NC(=O)CSc2cccc3cccnc23)cc1	HepG2 viability 20µM, TGFb SMAD3 inh inconclusive, RORgamma inh inconclusive, VP16 counter inconclusive
Cc1nc(NC2CCCCC2)c2nc(-c3ccccc3)n(CCN3CCCC3)c2n1	RORgamma inh inconclusive (no result: HepG2 viability, TGFb SMAD3 inh, S2 tox, ATXN2 expr inh)
Cc1ccc(-c2ccc(C3C(C#N)=C(N)Oc4n[nH]c(C)c43)o2)cc1 (stereo not drawn)	HepG2 viability 16µM, TGFb SMAD3 inh inconclusive, VP16 counter 11µM
CC1=NN(C(=O)c2ccco2)C(O)(c2ccccc2)C1 (stereo not drawn)	TGFb SMAD3 inh inconclusive, RORgamma inh 1.78µM, VP16 counter 6.31µM
COc1ccc(OCc2nc3c4cc(OC)c(OC)cc4nc(=S)n3[nH]2)cc1	TGFb SMAD3 inh inconclusive, RORgamma inh 0.4µM, VP16 counter 0.71µM
O=C(Nc1ccncc1)c1ccccc1F	none
Cc1ccc2c(c1)CN(CCNC(=O)C(C)Oc1ccccc1)CC(C)O2 (stereo not drawn)	none (no result: HepG2 viability, TGFb SMAD3 inh, ATXN2 expr inh, RORgamma inh, VP16 counter)
COc1ccc(C(=O)OCC(=O)Nc2nnc(-c3ccccc3)o2)cc1	RORgamma inh 4µM, VP16 counter 5µM
C/C(=N\NC(=O)c1cc(Br)ccc1O)c1cccc(NC(=O)c2ccccc2F)c1	S2 tox inconclusive, RORgamma inh 11.2µM
CC(=O)NC(=S)Nc1ccc(NC(=O)COc2ccc(Cl)cc2Cl)cc1	S2 tox inconclusive
Cc1cccc(/C=N/NC(=O)C(C)Nc2cccc3ccccc23)n1 (stereo not drawn)	RORgamma inh inconclusive, VP16 counter inconclusive
OC(c1cc(F)cc(Cl)c1)c1ncc(-c2cccc(C(F)(F)F)c2)[nH]1 (stereo not drawn)	TGFb SMAD3 inh 11µM, ATXN2 expr inh inconclusive (no result: RORgamma inh, VP16 counter)
O=[N+]([O-])c1ccc(CSc2ncnc3ccccc23)cc1	RORgamma inh 7.9µM (no result: S2 tox)
COc1ccc(NC(=S)NCc2ccc(Cl)cc2)c(OC)c1	VP16 counter inconclusive (no result: ATXN2 expr inh)
O=C(NNC(=O)c1cc(Cl)ccc1O)c1cccs1	RORgamma inh 12.6µM
Cc1cc(NCCCn2ccnc2)n2ncc(-c3ccccc3)c2n1	TGFb SMAD3 inh inconclusive, S2 tox inconclusive, ATXN2 expr inh inconclusive, RORgamma inh 4.5µM, VP16 counter 7.9µM
CCc1ccc(NC(=O)c2ccc3c(O)c(S(=O)(=O)c4ccccc4)c(=O)[nH]c3c2)cc1	none (no result: RORgamma inh, VP16 counter)
COc1ccc(-c2noc(CN(Cc3nccn3C)C(C)C)n2)cc1	RORgamma inh inconclusive
Cc1ccc(Cn2c(C)c(CNC(C)c3ccccc3)c(C(=O)O)c2C)cc1 (stereo not drawn)	none (no result: RORgamma inh, VP16 counter)
CC1CCCCC1NC(=S)Nc1ccc(Cl)cc1Cl (stereo not drawn)	TGFb SMAD3 inh inconclusive, RORgamma inh 3.5µM, VP16 counter inconclusive

Screening results from PubChem BioAssay.
